HEK293 viab – reduces viability of HEK-293 SNCA reporter cells; HEK-293-SNCA-luc viability, GF-AFC fluorescence, 24 h; Potency, µM (highest dose often 57.1 µM), for inactives: top-dose activity change, negative = cytotoxicity, usual class: cytotoxic; 150,000 compounds, 0.12% hits;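 also: potency is read from the fitted curve at half-maximal effect; 0% = DMSO-treated cells and -100% = medium-only wells without cells; nearly all actives have a fitted effect of over 30% in size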
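HEK-293-SNCA-luc cells (1500/well) plated 24 h, then exposed 24 h to a dilution series; GF-AFC added 30 min at 37C, fluorescence 405/540 nm; normalised to medium-only and DMSO wells, Hill fit.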
SNCA expr inhib – inhibitors of alpha-synuclein (SNCA) gene expression. HEK-293 SNCA-luciferase knock-in, luminescence, 24 h. Potency, µM (series often up to 57.2 µM), inactives show top-dose activity change, negative = inhibition, hits mostly inhibitors. 140,000 compounds, 0.17% hits. AID 1671194;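 also: potency is read from the fitted curve at half-maximal effect; plate controls were DMSO cells for no effect and cell-free wells for full effect; nearly all actives have a fitted effect of over 45% in size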
IP6K1 inh – inhibitors of human IP6K1; Q92551; IP6K1 kinase, ADP-Glo luminescence, 2 h; hits give low values; activity change, % (series mostly up to about 58 µM); 140,000 compounds, 0.81% hits; AID 1645851; in the data active = activity change below about -25%; also: % is scaled to controls: 0 for no effect and ±100 for the full control effect
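ADP-Glo luminescence measures ADP made by human IP6K1 during a 2 h RT reaction with ATP/IP6 (mix at 1.3 mM/130 uM); top library doses 57.5 and 19.1 uM final.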
KDM5B inhibitor – blocks human KDM5B histone demethylase activity; 220,000 compounds, 2.6% hits; Potency, µM (titrated, usually from 57.7 µM), hits mostly inhibitors; Q9UGL1; AID 1347165; KDM5B demethylase, FDH-coupled NADH fluorescence (FDH is formaldehyde dehydrogenase); also: potency is read from the fitted curve at half-maximal effect; 0% is about no effect; nearly all actives have a fitted effect of over 70% in size
Target sequence (Q9UGL1 whole entry, looked up): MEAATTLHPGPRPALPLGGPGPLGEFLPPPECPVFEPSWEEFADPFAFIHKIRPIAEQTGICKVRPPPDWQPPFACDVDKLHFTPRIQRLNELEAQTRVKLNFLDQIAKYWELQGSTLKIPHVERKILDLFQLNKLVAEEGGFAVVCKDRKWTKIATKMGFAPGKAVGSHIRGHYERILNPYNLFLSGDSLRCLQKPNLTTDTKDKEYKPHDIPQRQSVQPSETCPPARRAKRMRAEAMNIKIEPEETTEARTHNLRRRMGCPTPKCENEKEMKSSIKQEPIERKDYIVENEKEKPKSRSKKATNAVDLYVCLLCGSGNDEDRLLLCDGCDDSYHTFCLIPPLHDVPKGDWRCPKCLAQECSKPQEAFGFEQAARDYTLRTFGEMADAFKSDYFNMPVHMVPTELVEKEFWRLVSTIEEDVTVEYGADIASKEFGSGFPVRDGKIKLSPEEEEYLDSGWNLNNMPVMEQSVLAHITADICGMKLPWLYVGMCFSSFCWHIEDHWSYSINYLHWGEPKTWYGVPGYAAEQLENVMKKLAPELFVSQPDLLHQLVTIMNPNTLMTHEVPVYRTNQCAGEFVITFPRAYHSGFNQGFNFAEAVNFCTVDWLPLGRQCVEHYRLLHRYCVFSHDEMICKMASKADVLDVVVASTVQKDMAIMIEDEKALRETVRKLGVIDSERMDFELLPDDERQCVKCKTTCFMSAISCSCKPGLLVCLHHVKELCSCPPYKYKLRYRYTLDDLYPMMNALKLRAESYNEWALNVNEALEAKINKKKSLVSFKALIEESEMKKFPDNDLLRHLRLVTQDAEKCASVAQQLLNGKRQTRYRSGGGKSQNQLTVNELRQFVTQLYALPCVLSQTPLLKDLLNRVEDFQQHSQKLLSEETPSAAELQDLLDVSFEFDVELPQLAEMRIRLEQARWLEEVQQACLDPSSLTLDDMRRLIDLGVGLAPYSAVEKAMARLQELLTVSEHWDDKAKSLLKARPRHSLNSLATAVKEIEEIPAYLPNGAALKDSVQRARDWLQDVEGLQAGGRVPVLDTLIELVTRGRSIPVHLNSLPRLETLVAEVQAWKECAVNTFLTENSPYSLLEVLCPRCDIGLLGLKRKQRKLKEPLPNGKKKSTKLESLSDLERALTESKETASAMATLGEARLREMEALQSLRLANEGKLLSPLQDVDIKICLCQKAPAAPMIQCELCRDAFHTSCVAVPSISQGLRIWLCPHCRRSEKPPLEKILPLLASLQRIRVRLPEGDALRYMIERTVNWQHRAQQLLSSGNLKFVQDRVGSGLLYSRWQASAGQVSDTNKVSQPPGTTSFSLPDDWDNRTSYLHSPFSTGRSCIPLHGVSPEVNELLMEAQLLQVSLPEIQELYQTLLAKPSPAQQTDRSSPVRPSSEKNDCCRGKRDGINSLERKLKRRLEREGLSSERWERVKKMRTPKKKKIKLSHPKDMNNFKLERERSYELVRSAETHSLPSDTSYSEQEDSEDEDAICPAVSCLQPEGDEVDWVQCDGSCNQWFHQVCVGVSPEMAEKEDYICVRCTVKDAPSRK
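Coupled FDH/NAD⁺ fluorescence readout. KDM5BΔAP 200 nM final; compound titration, 10 min RT preincubation; substrate mix 12.5 µM H3K4me3, 25 µM 2-OG, 50 µM Fe(II), 100 µM ascorbate, 0.25 mM NAD⁺, 0.25 U/mL FDH; ΔRFU over 30 min.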
Numbers without * were called inactive; ! = not confirmed by another sample; [ ] = another dose, or the depositor's remark. The list is not random: actives were taken first. Their share in the collection is about 2.8%. Unless noted, calls follow the shape of the dose curve; as a rule, active = well fitted curve in the direction sought with a large enough effect; inconclusive = small, poorly fitted or top-dose-only effect, or another doubt; inactive = no such curve, though single readings can be large; an effect the other way counts as inactive or inconclusive.

How did CCOc1ccc(NS(=O)(=O)c2ccc3nc(-c4ccccc4)[nH]c3c2)cc1 do in these assays?
HEK293 viab: -3.4%; SNCA expr inhib: -21.0%; IP6K1 inh: -21.8; KDM5B inhibitor: inactive

Results for Cc1cccc(-c2nc3cnccn3c2NCCC(=O)N(C)C)c1 ?
HEK293 viab: 26.9%; SNCA expr inhib: 5.4%; IP6K1 inh: -2.7; KDM5B inhibitor: 31.6µM*

Results for COc1ncc(-c2nccc3c(=O)cc(N4CCN(C)CC4)oc23)cn1 ?
HEK293 viab: 3.8%[87.6 µM]; SNCA expr inhib: -0.8%[87.6 µM]; IP6K1 inh: 9.2; KDM5B inhibitor: 35.5µM*

What do the screens show for `CN(C)c1cccc(-c2nc(C3CC(=O)N(c4ccc(F)cc4)C3)no2)c1` (centres undefined)?
HEK293 viab: 8.0%; SNCA expr inhib: 3.3%; IP6K1 inh: -8.4; KDM5B inhibitor: 35.5µM*

How did CC(C(=O)NCC1CCCCC1)n1cnc2c1c(=O)n(C)c(=O)n2C (centres undefined) do in these assays?
KDM5B inhibitor: inactive

What do the screens show for `Cc1ccccc1-c1nccn2c(C3CN(C(=O)c4cc5ccccc5[nH]4)C3)ncc12`?
HEK293 viab: -27.4%[87.6 µM]; SNCA expr inhib: -28.6%[87.6 µM]; IP6K1 inh: 0.3; KDM5B inhibitor: 50.1µM*

How did NC1CCc2nn(CC(=O)N3CCCN(c4ncccn4)CC3)c(=O)n2CC1 (centres undefined) do in these assays?
HEK293 viab: -2.9%; SNCA expr inhib: 6.4%; IP6K1 inh: -9.5; KDM5B inhibitor: 28.2µM*

How did Cc1ccc(NC(=O)O[C@@H]2CO[C@H]3[C@@H]2OC[C@@H]3Nc2nccc(-c3ccccc3)n2)cc1 do in these assays?
HEK293 viab: -2.6%[87.6 µM]; SNCA expr inhib: 152.5%[87.6 µM]; IP6K1 inh: 4.0; KDM5B inhibitor: 28.2µM*

Results for COCC1CN(C)CC12CCN(Cc1ccc(F)c(Cl)c1)CC2 (centres undefined) ?
HEK293 viab: -6.1%; SNCA expr inhib: 12.6%; IP6K1 inh: 23.0; KDM5B inhibitor: 28.2µM*

Results for COc1ccccc1C(=O)NC1CCN(c2nnc3ccccn23)CC1 ?
HEK293 viab: -16.6%; SNCA expr inhib: -5.3%; IP6K1 inh: 13.5; KDM5B inhibitor: 28.2µM*

Results for COc1ccc2c(c1)CCN=C2C[C@H]1CN(C(=O)C(=O)O)CC[C@H]1CC(=O)O ?
HEK293 viab: 1.5%[87.6 µM]; SNCA expr inhib: -11.4%[87.6 µM]; IP6K1 inh: -6.7; KDM5B inhibitor: 28.2µM*

How did Cc1noc2c(-c3ccc4c(ccn4C)c3)cc(-c3cccnc3)nc12 do in these assays?
HEK293 viab: -6.4%[87.6 µM]; SNCA expr inhib: -11.7%[87.6 µM]; IP6K1 inh: 4.0; KDM5B inhibitor: 31.6µM*

How did Cc1ccccc1-c1nc(N2CCOCC2)cc2c1CN(Cc1cnn(C)c1)C2=O do in these assays?
HEK293 viab: -10.0%[87.6 µM]; SNCA expr inhib: -9.3%[87.6 µM]; IP6K1 inh: 3.2; KDM5B inhibitor: 39.8µM*

Results for COCC(=O)N1CCN2C(=O)c3cc(-c4cccc(C(F)(F)F)c4)ccc3NC(=O)[C@H]2C1 ?
HEK293 viab: 7.6%; SNCA expr inhib: 4.1%; IP6K1 inh: -4.9; KDM5B inhibitor: 28.2µM*

Results for O=C(Nc1cccc(C(F)(F)F)c1)c1nc2c(o1)CCN(Cc1ccccc1F)CC2 ?
HEK293 viab: -14.6%[87.6 µM]; SNCA expr inhib: -6.2%[87.6 µM]; IP6K1 inh: -2.0; KDM5B inhibitor: inconclusive

How did O=C(Nc1cccc(F)c1)c1cnc(-c2ccc(F)cc2)nc1-c1ccncc1 do in these assays?
HEK293 viab: inconclusive; SNCA expr inhib: 10.9%; IP6K1 inh: -0.3; KDM5B inhibitor: inactive

Results for Cc1ccc(-c2ccc3nnc(CNC(=O)c4ccc(F)c(F)c4)n3n2)cc1C ?
HEK293 viab: -2.9%; SNCA expr inhib: inconclusive; IP6K1 inh: 6.3; KDM5B inhibitor: 31.6µM*

How did CCOc1ccc(-n2ccn3c(SC(CC)C(=O)Nc4ccc(OC)cc4)nnc3c2=O)cc1 (centres undefined) do in these assays?
KDM5B inhibitor: inactive

What do the screens show for `O=S(=O)(c1cccnc1)N1CCCC2(C1)Nc1cccnc1NC2=NCc1ccccc1` (centres undefined)?
HEK293 viab: -8.6%; SNCA expr inhib: -19.1%; IP6K1 inh: 10.3; KDM5B inhibitor: 28.2µM*

Results for Cc1nn2c(c1-c1ccccc1C(C)C)N(C(=O)c1cc3ccccc3n1C)CCC2 ?
HEK293 viab: 35.5µM*; SNCA expr inhib: inconclusive; IP6K1 inh: 5.9; KDM5B inhibitor: inactive

What do the screens show for `COC(=O)c1ccc([C@H]2Nc3ccc(S(=O)(=O)Nc4ccc(C)cc4)cc3[C@H]3C=CC[C@H]32)cc1`?
HEK293 viab: -2.7%; SNCA expr inhib: -18.7%; IP6K1 inh: -11.5; KDM5B inhibitor: inconclusive

What do the screens show for `CC(=O)N1CCC(Nc2cc(-c3ccc(Cl)cc3)nc3c(C)noc23)CC1`?
HEK293 viab: -21.2%[87.6 µM]; SNCA expr inhib: -22.1%[87.6 µM]; IP6K1 inh: -9.6; KDM5B inhibitor: inactive

Results for CC1=C[C@@H](CN2CCN(c3ccccn3)CC2)[C@H](C(C)C)C[C@H]1Cc1nnc(-c2ccccc2)o1 ?
HEK293 viab: inconclusive; SNCA expr inhib: -28.8%; IP6K1 inh: 7.2; KDM5B inhibitor: 28.2µM*

Results for Cn1c2c(c3cc(F)ccc31)CN(C(=O)Nc1ccc(Cl)cc1)CC2 ?
HEK293 viab: 2.5%; SNCA expr inhib: 97.9%; IP6K1 inh: 5.0; KDM5B inhibitor: inconclusive

Results for O=C(NCc1cccnc1)c1cn2cc(-c3ccccc3)sc2n1 ?
HEK293 viab: -24.2%[87.6 µM]; SNCA expr inhib: -1.0%[87.6 µM]; IP6K1 inh: 4.9

What do the screens show for `CCC(O)CNc1ccc(-c2nc(COC)no2)cn1` (centres undefined)?
HEK293 viab: 12.7%; SNCA expr inhib: 53.0%; IP6K1 inh: 4.7; KDM5B inhibitor: 31.6µM*

Results for CCc1nc2nccc(-c3ccc(OC)c(OC)c3)n2n1 ?
HEK293 viab: 0.4%; SNCA expr inhib: 10.6%; IP6K1 inh: -5.2; KDM5B inhibitor: 20µM*

What do the screens show for `Cc1ccc(C)c(S(=O)(=O)NCCO)c1`?
KDM5B inhibitor: inactive

Results for CN(Cc1cccc(N2CCN([S+](=O)([O-])c3cccc4ccccc34)CC2)c1F)[S+](C)(=O)[O-] ?
IP6K1 inh: 9.5

How did O=C(NC1CCCc2c1[nH]c1ccccc21)c1n[nH]c2c1CCCC2 (centres undefined) do in these assays?
HEK293 viab: -18.0%; SNCA expr inhib: 30.0%; IP6K1 inh: -13.3; KDM5B inhibitor: 14.1µM*

What do the screens show for `Cc1cccc(OCC(=O)NC(C)C(=O)N2CCN(c3ccccn3)CC2)c1` (centres undefined)?
HEK293 viab: 9.2%; SNCA expr inhib: 1.1%; IP6K1 inh: 19.1; KDM5B inhibitor: 35.5µM*

Results for Cc1ccc(C(=O)N2CCCC(c3nn[nH]n3)C2)cn1 (centres undefined) ?
HEK293 viab: 6.6%; SNCA expr inhib: 3.6%; IP6K1 inh: -11.6; KDM5B inhibitor: 22.4µM*

How did CCc1nc2c(c(-c3ccc(O)cc3)n1)CN(C(=O)c1ccc(OC)cc1)CC2 do in these assays?
HEK293 viab: -13.5%; SNCA expr inhib: 45.0%; IP6K1 inh: 18.3

How did COCC(=O)N1CCCn2cc(-c3cccc(C#N)c3)nc21 do in these assays?
HEK293 viab: -6.9%; SNCA expr inhib: 14.8%; IP6K1 inh: 2.1; KDM5B inhibitor: 25.1µM*
